Test [1] in a line: Stat Signaling Pathway (AID 446; active means well fitted curve in either direction with a large enough effect, not every such curve was filed as active;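 further: ME-180 cervical cancer cells given 40 pM IL-6 alongside compound; SIE-controlled beta-lactamase reporter measured as 460/530 nm FRET emission ratio; on the % scale 0 is the no-effect control and ±100 the full control effect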). An outline of the steps:
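FRET read-out (405 nm excitation, 460/530 nm emission) of a beta-lactamase reporter under a STAT-inducible element in ME-180 cervical carcinoma cells. Cells with compound receive 40 pM IL-6 for 5 h. Values are normalised to AC90 stimulation and AC90 JAK-inhibitor controls.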

Test [2] has as its target Guanine nucleotide-binding protein G(i) subunit alpha-1 (Homo sapiens) (UniProt P63096). The test can be described thus: qHTS Assay for Inhibitors of RGS12 GoLoco Motif Activity (Green Fluorophore) (AID 879).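 Further: 0% = labeled peptide with Gαi1 and full inhibition = labeled peptide alone without protein; negative values mean loss of peptide binding seen as reduced polarization.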 An outline of the steps: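 A drop in FITC polarization marked displacement of the FITC-tagged RGS12 GoLoco peptide (10 nM) from Gαi1 (50 nM). Compounds were incubated 10 min at room temperature in Tris pH 7.5 buffer containing 150 mM NaCl, 0.1 mM GDP and 0.05% NP40; unlabeled peptide titration served as control.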
For orientation: qHTS replaces the single test concentration by a dilution series.

Test [3] is described as follows: qHTS Assay for Identification of Small Molecule Agonists for Hypoxia Response Element Signaling Pathway (AID 914; active means well fitted activation curve with a large enough effect in the signal ratio, with a control signal flat, not every such curve was filed as active; the % refers to the signal ratio; further: % of control where 0% means no effect). To be noted: ME-180 (cervical carcinoma) HRE-bla reporter, beta-lactamase ratio, CoCl2, 17 h; activation: stronger effect = higher value. An outline of the steps:
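Cells were plated overnight, pin-dosed with compound in a titration series, co-stimulated with EC50 CoCl2 and incubated 17 hours at 37 degrees Celsius. CCF4 substrate was then loaded, and AC50 values came from the 460nm/530nm ratio.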

Test [4] is described as follows: qHTS Assay for Identification of Small Molecule Agonists for Thrombopoietin (TPO) Signaling Pathway (AID 917). Further: on the % scale 0 is the no-effect control and ±100 the full control effect. A digest of the protocol: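 Luciferase reporter (Glycoprotein IIb promoter) in IL-3-deprived Ba/F3 cells carrying human TPO receptor; compounds co-added with 26 pM TPO, incubated 24 h, 37 C. Steadylite luminescence measured after 10 min.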
The target in test [5] is Muscarinic acetylcholine receptor M1 (Rattus norvegicus) (UniProt P08482). Description: qHTS Assay for Antagonists of Acetylcholine Muscarinic M1 Receptor: Kinetic Measurement of Intracellular Calcium Response (AID 943). Further: nearly all actives have a fitted effect of over 75% in size. Further: potency means the concentration at half of the fitted maximal effect. An outline of the steps: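 Antagonism measured as reduction of carbachol-evoked (EC80, 100 nM final) calcium flux in rat M1-CHO cells after 10 min compound exposure. Fluo-4 signal read kinetically; ratio of maximal to basal fluorescence.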

Test [6] shares this target. The test can be described thus: qHTS Assay for Antagonists of Acetylcholine Muscarinic M1 Receptor: Measurement of IP-One Response (AID 944). Further: nearly all actives have a fitted effect of over 75% in size. Further: potency means the concentration at half of the fitted maximal effect. A digest of the protocol:
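IP1 accumulation measured via TR-FRET between d2-IP1 and Eu-cryptate anti-IP1 antibody after carbachol (200 nM, EC80) stimulation for 30 min; rat M1-transfected CHO cells received compound 10 min before agonist.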

Test [7] has as its target Pyruvate kinase (Leishmania mexicana) (UniProt Q27686). The test can be described thus: qHTS Validation Assay for Inhibitors of Leishmania Mexicana Pyruvate Kinase (AID 945).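 Further: 0% = DMSO only neutral control wells.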 A digest of the protocol: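 The enzyme is a highly purified E451W mutant of LmPYK used at 0.2 nM. It converts 0.5 mM PEP and 0.1 mM ADP over 1 h at room temperature; product ATP is quantified by luciferase luminescence relative to DMSO controls.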

The target in test [8] is Pyruvate kinase PKM (Homo sapiens) (UniProt P14618). The test can be described thus: qHTS Assay for Activators of Human Muscle Pyruvate Kinase (AID 954; active means well fitted curve in the direction sought with a large enough effect, not every such curve was filed as active;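 further: 0% = uninhibited enzyme and -100% = no enzyme or full thiadiazolimine inhibition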). An outline of the steps:
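ATP production by PKM2 detected via luciferase luminescence after 1 h room-temperature reaction (0.1 nM enzyme, PEP at Km 0.5 mM, ADP 0.1 mM, pH 7.2 imidazole buffer). Inhibition scaled to no-enzyme control; activation referenced to 0.3 nM enzyme wells.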

Test [9] concerns the target Alpha-galactosidase (Coffea arabica) (UniProt Q42656). Description: Counterscreen for Glucocerebrosidase Inhibitors: qHTS Assay for Coffee Bean alpha-Galactosidase at pH 4.5 (AID 957).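 Further: plate controls were enzyme alone for no effect and no enzyme for full effect.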 A digest of the protocol:
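Fluorogenic qHTS at pH 4.5 (citrate buffer with Tween-20): 2 nM enzyme, 80 uM 4-MU-alpha-galactoside substrate, compound titrated 0.7 nM to 77 uM, 20 min room temperature. Glycine/NaOH stop; 4-MU read Ex 365/Em 440; Hill-equation AC50 against no-enzyme and enzyme controls.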
Background: The purpose of a counterscreen is to sort out artefacts and off-target activity.

The target in test [10] is Alpha-galactosidase A (Homo sapiens) (UniProt P06280). Description: Counterscreen for Glucocerebrosidase Inhibitors: qHTS Assay for Human alpha-Galactosidase at pH 4.5 (AID 992). Further: 0% is about no effect. A digest of the protocol:
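Fluorogenic 1536-well qHTS at pH 4.5 (citrate, Tween-20): 2 nM enzyme, 80 uM 4-MU-alpha-galactoside, 20 min room temperature, NaOH/glycine stop. Titration 0.7 nM to 77 uM, data normalized to no-enzyme and full-activity controls, Hill-fitted AC50.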

The target in test [11] is alpha-glucosidase (Oryza sativa, rice) (UniProt Q653V4). Description: Counterscreen for Glucocerebrosidase Inhibitors: qHTS Assay for Rice alpha-Glucosidase at pH 5.0 (AID 997).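 Further: 0% = full activity with enzyme and -100% = basal without enzyme.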 An outline of the steps: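 Endpoint fluorogenic assay at pH 5.0: compounds (0.7 nM to 77 uM) titrated against 4 nM rice enzyme and 400 uM 4-MU-alpha-glucoside for 20 min at room temperature; NaOH/glycine stop, read ex 365/em 440 nm, Hill-fitted AC50.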

For test [12], the target named is Alpha-galactosidase (Coffea arabica) (UniProt Q42656). The test can be described thus: Counterscreen for Glucocerebrosidase Inhibitors: qHTS Assay for Coffee Bean alpha-Galactosidase at pH 5.9 (AID 998).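 Further: plate controls were uninhibited enzyme for no effect and no-enzyme basal signal for full effect.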 A digest of the protocol: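 Fluorogenic 4-MU substrate hydrolysis, 80 uM substrate and 2 nM coffee bean alpha-galactosidase, pH 5.9 citrate buffer, 20 min at room temperature, then NaOH/glycine stop. Titration 0.7 nM–77 uM, normalized to no-enzyme and enzyme controls, AC50 via Hill equation.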

For test [13], the target named is Cytochrome P450 2C9 (Homo sapiens) (UniProt P11712). The test can be described thus: qHTS Assay for Inhibitors and Substrates of Cytochrome P450 2C9 (AID 883). Further: nearly all actives have a fitted effect of over 60% in size. Further: potency means the concentration at half of the fitted maximal effect. A digest of the protocol:
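Inhibition of CYP2C9 is scored as loss of luminescence, with 57uM sulphaphenazole defining 100% inhibition. Substrate Luciferin-H is used at 100uM, equal to its KM; enzyme at 10nM in 25mM KPO4, 60 min at 37C with NADPH regeneration.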

In test [14] the target is Cytochrome P450 2C19 (Homo sapiens) (UniProt P33261). Description: qHTS Assay for Inhibitors and Substrates of Cytochrome P450 2C19 (AID 899). Further: nearly all actives have a fitted effect of over 60% in size. Further: potency means the concentration at half of the fitted maximal effect. On activity, negative = inhibition: on the % scale 0 is the no-effect control and ±100 the full control effect. A digest of the protocol:
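5nM enzyme + 10uM Luciferin-H EGE (=KM), 50mM KPO4; cpd pin-transferred, 10 min 37C; NADPH regen, 60 min 37C; stopped w/ luciferin detection reagent, 20 min; luminescence. Normalized to 57uM ketoconazole (AC100).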

The nature of test [15]: Confirmation and Secondary Assay for Modulators of Hemoglobin Beta Chain Splicing at IVS2 705 locus (AID 930).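 Further: HeLa cells stably expressing the EGFP-705 splicing reporter; GFP fluorescence per well restored by corrected splicing of the IVS2-705 intron in EGFP; % of control where 0% means no effect.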 A digest of the protocol: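 Splice-correction reporter: EGFP cDNA split by beta-globin intron 2 bearing the 705 mutation, stably in HeLa. Compound incubation 2 days, 37C; fluorescent objects 5-250 µm summed per well.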
The nature of test [16]: qHTS profiling for inhibitors of Plasmodium falciparum proliferation (AID 504749). Further: potency means the concentration at half of the fitted maximal effect.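 On activity, negative = inhibition: 0% = DMSO vehicle and full inhibition = artemisinin control.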 On all read-outs here: nearly all actives have a fitted effect of over 60% in size. The settings on record: P. falciparum in erythrocytes, SYBR Green DNA, 72 h; for activity, negative = inhibition: at 12.8 µM (top of the series). A digest of the protocol: (§1)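 SYBR Green fluorescence of parasite DNA, read after lysis and overnight dark incubation, measured growth over 72 h in erythrocyte culture at 0.3% parasitemia and 2.5% hematocrit. Data normalised to DMSO and 0.29 uM artemisinin, with plate-drift correction.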

In the next test the test system is AS120. The description is as above. The settings on record: P. falciparum in erythrocytes, SYBR Green DNA, 72 h; series mostly up to 28.7 µM. An outline of the steps: as §1
A further test has as its system CP203. The test is described as above. To be noted: P. falciparum in erythrocytes, SYBR Green DNA, 72 h; series mostly up to 28.7 µM. A digest of the protocol: as §1
A further test concerns CP291. The test is described as above. The settings on record: P. falciparum in erythrocytes, SYBR Green DNA, 72 h; series mostly up to 28.7 µM. An outline of the steps: as §1
The test system of a further test is DFO2036. The description is as above. The settings on record: P. falciparum in erythrocytes, SYBR Green DNA, 72 h; series mostly up to 28.7 µM. A digest of the protocol: as §1

The structures appear in SMILES notation. Values without a mark were called inactive. Records with an inconclusive call do not appear. Activity calls are given as the source filed them. Unless noted, the call rests on the fitted dose curve; in most records, active means well fitted curve in the direction sought with a large enough effect; inconclusive means small, poorly fitted or top-dose-only effect, or another doubt; inactive means no such curve, though single readings can be large; an effect the other way counts as inactive or inconclusive.

Alpha-galactosidase (Coffea arabica), sequence (Q42656 whole entry, looked up): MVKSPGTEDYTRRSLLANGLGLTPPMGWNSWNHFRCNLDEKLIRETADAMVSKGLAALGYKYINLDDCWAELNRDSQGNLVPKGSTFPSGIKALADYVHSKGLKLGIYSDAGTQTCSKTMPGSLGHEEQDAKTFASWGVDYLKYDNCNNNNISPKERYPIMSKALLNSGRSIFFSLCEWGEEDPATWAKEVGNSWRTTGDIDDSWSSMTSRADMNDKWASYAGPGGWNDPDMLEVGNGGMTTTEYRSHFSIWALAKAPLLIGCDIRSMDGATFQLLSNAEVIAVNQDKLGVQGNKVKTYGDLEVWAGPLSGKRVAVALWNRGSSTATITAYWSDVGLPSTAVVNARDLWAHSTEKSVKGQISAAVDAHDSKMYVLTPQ
Pyruvate kinase (Leishmania mexicana), sequence (Q27686 2-499 E452W): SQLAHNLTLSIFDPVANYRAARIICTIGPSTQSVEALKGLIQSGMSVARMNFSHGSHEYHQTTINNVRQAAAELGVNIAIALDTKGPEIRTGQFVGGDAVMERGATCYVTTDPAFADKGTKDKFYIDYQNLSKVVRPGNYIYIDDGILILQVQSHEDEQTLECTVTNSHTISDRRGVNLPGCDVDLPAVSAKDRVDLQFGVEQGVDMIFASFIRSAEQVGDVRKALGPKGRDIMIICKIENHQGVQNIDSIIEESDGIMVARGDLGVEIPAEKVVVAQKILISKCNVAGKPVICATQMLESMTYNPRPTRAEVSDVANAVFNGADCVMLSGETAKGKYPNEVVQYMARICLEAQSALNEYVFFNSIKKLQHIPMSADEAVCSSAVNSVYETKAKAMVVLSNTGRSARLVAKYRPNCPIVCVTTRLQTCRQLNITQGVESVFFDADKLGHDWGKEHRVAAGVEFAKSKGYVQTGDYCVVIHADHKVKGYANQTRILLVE
Muscarinic acetylcholine receptor M1 (Rattus norvegicus), sequence (P08482 whole entry, looked up): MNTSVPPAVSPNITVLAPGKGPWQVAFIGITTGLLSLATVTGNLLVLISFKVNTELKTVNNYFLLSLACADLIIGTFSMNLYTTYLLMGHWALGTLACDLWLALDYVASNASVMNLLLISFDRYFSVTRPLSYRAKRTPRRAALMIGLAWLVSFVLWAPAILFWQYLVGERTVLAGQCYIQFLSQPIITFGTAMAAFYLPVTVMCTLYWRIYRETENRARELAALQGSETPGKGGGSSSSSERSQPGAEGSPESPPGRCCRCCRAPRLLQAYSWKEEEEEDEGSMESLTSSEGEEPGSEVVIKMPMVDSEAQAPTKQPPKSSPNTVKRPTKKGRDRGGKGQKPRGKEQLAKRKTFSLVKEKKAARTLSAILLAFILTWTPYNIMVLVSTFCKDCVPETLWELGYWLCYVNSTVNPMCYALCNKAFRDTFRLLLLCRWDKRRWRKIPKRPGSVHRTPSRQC
Cytochrome P450 2C19 (Homo sapiens), sequence (P33261 whole entry, looked up): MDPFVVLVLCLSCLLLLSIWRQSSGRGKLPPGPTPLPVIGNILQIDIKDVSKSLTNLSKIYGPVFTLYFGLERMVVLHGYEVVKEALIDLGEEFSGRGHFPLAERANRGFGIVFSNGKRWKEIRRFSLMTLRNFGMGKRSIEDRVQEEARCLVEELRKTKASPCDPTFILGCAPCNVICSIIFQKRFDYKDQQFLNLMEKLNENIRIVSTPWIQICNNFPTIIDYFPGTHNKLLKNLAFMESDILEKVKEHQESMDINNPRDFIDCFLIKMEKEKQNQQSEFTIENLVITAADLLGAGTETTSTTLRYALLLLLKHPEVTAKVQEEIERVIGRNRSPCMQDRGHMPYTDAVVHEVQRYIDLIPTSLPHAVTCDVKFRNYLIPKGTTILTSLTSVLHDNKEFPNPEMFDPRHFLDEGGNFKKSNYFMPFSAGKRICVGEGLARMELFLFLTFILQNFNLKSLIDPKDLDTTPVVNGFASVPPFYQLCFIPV
Alpha-galactosidase A (Homo sapiens), sequence (P06280 whole entry, looked up): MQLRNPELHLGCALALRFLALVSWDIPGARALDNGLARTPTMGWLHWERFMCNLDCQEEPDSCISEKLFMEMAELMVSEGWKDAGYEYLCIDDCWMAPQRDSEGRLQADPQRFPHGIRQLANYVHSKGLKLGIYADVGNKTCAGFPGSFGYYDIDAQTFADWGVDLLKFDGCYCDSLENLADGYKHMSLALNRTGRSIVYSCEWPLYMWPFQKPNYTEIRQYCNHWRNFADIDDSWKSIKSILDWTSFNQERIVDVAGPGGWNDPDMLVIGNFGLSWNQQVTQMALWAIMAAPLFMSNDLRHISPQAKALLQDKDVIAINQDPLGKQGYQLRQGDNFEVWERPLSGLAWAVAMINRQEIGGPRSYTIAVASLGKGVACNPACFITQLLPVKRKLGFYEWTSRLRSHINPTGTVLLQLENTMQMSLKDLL
Guanine nucleotide-binding protein G(i) subunit alpha-1 (Homo sapiens), sequence (P63096 whole entry, looked up): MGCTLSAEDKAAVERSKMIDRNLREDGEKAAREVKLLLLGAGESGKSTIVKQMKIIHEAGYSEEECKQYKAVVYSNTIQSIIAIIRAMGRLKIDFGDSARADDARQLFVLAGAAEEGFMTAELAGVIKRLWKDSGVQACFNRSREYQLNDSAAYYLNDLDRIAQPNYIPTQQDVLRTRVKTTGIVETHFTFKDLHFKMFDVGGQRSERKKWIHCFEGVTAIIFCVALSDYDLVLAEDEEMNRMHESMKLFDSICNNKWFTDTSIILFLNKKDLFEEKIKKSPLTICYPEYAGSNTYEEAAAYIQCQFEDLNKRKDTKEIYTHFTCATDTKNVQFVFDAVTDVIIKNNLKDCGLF
Pyruvate kinase PKM (Homo sapiens), sequence (P14618 whole entry, looked up): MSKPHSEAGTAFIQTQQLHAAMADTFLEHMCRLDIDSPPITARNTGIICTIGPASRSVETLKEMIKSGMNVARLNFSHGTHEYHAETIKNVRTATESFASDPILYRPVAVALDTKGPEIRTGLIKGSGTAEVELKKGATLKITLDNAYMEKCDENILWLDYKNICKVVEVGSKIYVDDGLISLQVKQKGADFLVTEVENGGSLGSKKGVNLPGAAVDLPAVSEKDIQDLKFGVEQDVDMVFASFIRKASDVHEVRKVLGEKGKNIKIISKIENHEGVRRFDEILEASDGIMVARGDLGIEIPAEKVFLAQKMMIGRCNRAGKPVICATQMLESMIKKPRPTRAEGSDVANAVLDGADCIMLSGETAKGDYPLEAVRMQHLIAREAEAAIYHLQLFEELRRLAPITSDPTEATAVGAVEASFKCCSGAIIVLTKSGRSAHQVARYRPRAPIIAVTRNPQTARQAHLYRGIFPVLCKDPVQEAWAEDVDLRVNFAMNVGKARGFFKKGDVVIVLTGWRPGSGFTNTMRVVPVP
Cytochrome P450 2C9 (Homo sapiens), sequence (P11712 whole entry, looked up): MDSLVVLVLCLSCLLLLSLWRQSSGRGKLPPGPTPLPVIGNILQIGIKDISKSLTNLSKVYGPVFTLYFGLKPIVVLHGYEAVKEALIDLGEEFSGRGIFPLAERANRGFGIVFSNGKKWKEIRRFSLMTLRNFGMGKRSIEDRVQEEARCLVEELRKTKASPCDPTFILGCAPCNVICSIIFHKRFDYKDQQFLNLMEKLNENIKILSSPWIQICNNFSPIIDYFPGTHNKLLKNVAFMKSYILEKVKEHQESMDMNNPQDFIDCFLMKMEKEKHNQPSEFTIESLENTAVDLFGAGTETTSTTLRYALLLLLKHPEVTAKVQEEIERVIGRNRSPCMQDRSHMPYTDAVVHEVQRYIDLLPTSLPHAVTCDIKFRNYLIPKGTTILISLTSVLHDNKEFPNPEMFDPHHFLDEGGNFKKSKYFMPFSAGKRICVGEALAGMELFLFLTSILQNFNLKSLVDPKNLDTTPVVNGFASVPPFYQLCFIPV

Turning to `NC[C@H](CP(=O)(O)O)c1ccc(Cl)cc1`, the compound was classed as inactive in [1], in test [2], in test [4], in test [7], in [8] and in test [9]. Besides, the outcome in [10], in test [11] and in [12] was inactive. In addition, the activation in [3] was -2.39%. Moreover, the Potency entry in test [5] and in test [6] was “inactive” throughout.

With `CN1CCN(C(=O)O[C@@H]2c3nccnc3C(=O)N2c2ccc(Cl)cn2)CC1`, the result in test [1] and in test [15] was inactive. Further, the Potency result in [13] and in [14] was “inactive” in each case.

Take `CN1[C@@H]2CC[C@H]1CC(O[C@@H](c1ccccc1)c1ccc(Cl)cc1)C2` (some centres undefined): the compound was called inactive in test [1], in [2], in test [7], in [8], in test [9] and in test [10]. In addition, the outcome in test [11] was inactive. The activation in [3] is -9.36%. Besides, the Potency is 0.02 µM (active) in [5] and 0.0126 µM (active) in [6].

On to `COC(=O)CN1CN(c2ccccc2)C2(CCN(Cc3ccc4ccccc4c3)CC2)C1=O`, for which the Potency entry in test [13] was “inactive”.

With `S=C=Nc1cccc(C2(N3CCCCC3)CCCCC2)c1`, the result in test [1] was inactive. For the same compound, the Potency entry in test [13] and in [14] was “inactive” throughout.

In the case of `Cn1cc(C(=O)C(=O)N[C@H]2CN3CCC2CC3)c2ccccc21`, the Potency result in test [13] was “inactive”.

Consider `Cc1c(C(=O)c2ccc3ccccc3c2)c2cccc3c2n1[C@H](CN1CCOCC1)CO3`, for which, in [13], the Potency entry was “inactive”.

As for `CC(C)[C@@]1(NC(=O)[C@H]2CC3c4cccc5[nH]cc(c45)C[C@H]3N(C)C2)O[C@@]2(O)C3CCCN3C(=O)[C@@H](Cc3ccccc3)N2C1=O` (some centres undefined), the Potency in [16] (parasite line A) was 6.31 µM (active); in test [16] (parasite line B), 5.01 µM (active); in the test with AS120 it was 0.891 µM (active); in the test on CP203, 6.75 µM (active); in the test on CP291 it was 10.7 µM (active); with DFO2036, 7.08 µM (active).

Turning to `N[C@H](C(=O)O)c1cc(=O)[nH]o1`, the outcome in test [2], in [4], in [7], in test [8], in [9] and in test [10] was inactive. Besides, the compound was called inactive in test [11] and in test [12]. Moreover, the Potency result in test [13], in test [14], in test [5] and in test [6] was “inactive” throughout.

`C(=C/c1ccccc1)/CN1CCN(CCOC(c2ccccc2)c2ccccc2)CC1`: the Potency in [13] is 5.01 µM (active).

As for `Oc1ccc2c3c1O[C@H]1c4oc5ccccc5c4C[C@]4(O)[C@H](C2)N(CC2CC2)CC[C@@]314`, the compound was classed as inactive in [2], in [4], in [7], in [8], in test [9] and in test [10]. Besides, the result in test [11] and in [12] was inactive.

For `NC[C@H](CC(=O)O)c1ccc(Cl)cc1`, the Potency in test [14] was 2.51 µM (active).

Consider `O=C(O)c1ccccc1-c1c2cc(Br)c(=O)cc-2oc2[c]([Hg])c(O)c(Br)cc12`, for which the Potency was 0.631 µM (active) in test [13] and 3.16 µM (active) in test [14]. In addition, the compound was called inactive in test [15]. Moreover, the activity, negative = inhibition is 23.4% in [16] (parasite line A) and 5.61% in test [16] (parasite line B). Also, the Potency result in the test on AS120, in the test on CP203, with CP291 and with DFO2036 was “inactive” each time.

Values taken from PubChem BioAssay (NCATS).
